# Source: PubChem BioAssay (NCATS)
# Inconclusive results are not listed. Where a call stands in place of a potency, no number is given. Active and inactive are the calls of the source. The call rests on the fitted dose curve; in most records, active means well fitted inhibition curve with a large enough effect; inconclusive means small, poorly fitted or top-dose-only effect; inactive means flat fitted curve, though single readings scatter.
# Assay: P-glycoprotein substrates identified in KB-8-5-11 adenocarcinoma cell line, qHTS therapeutic library screen (AID 1346987); further: nearly all actives have a fitted effect of over 65% in size
# Details: KB-8-5-11 (P-gp overexpressing) viability, CellTiter-Glo, 72 h; series mostly up to 44.5 µM
# How it was run: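 Compounds are pinned in dose-response onto KB-8-5-11 cells (500 cells/well, colchicine-free medium) and left 72 h at 37 degree C. CellTiter-Glo luminescence then yields AC50 values.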
SMILES,Potency,"activity change, negative = cytotoxicity"
COc1cc2c(cc1O)C(c1ccc(O)cc1)C(C)C(C)C2 (configuration not stated),inactive,
COC1CC(O[C@H]2CC[C@@]3(C)C(=CC[C@]4(O)C3[C@H](O)[C@@H](O)[C@]3(C)[C@@H]([C@H](C)O)CC[C@@]34O)C2)OC(C)C1OC1CC(OC)C(OC2CC(OC)C(OC3OC(C)C(OC4OC(CO)C(O)C(O)C4O)C(OC)C3O)C(C)O2)C(C)O1 (some centres not stated),,0.732% [at 9.29 µM] (inactive)
COc1cccc(C(=O)NCCNc2nc3cc(C)cc(C)c3cc2C#N)c1,inactive,
CC(C)/C=C1/NC(=O)C(C(C)C)n2c1nc1c(O)cccc1c2=O (configuration not stated),inactive,
CC1=C2C[C@@]3(C)[C@@H](CCC[C@@H]3C)C[C@@]2(O)OC1=O,inactive,
COC(=O)C1C(c2ccc(O)cc2)C(C(=O)O)C1c1ccc(O)cc1 (configuration not stated),inactive,
OC[C@@]1(O)CO[C@@H](OC[C@H]2O[C@@H](Oc3ccccc3)[C@H](O)[C@@H](O)[C@@H]2O)[C@@H]1O,inactive,
